In PubChem BioAssay AID602261 (Sanford-Burnham Center for Chemical Genomics, 2012):
Among all 360,000 compounds or so, about 2,400 (0.67%) were called active. This is one part of a sample in which actives are shown more often than they occur. A number with no mark means an inactive call.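 How the source made its calls: active means compounds whose normalised, plate-corrected inhibition of enzyme fluorescence in the single-dose primary screen is 50% or more; inactive means the rest.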

What follows are molecules tested against Fatty acid synthase (Homo sapiens) (UniProt P49327) (assay: FAS thioesterase domain inhibitors, primary screen, biochemical, fluorescence intensity, uHTS (AID 602261;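 further: 0% = DMSO with enzyme and 100% = substrate without enzyme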)). Settings: recombinant FAS-TE, OMFH fluorogenic substrate, fluorescence endpoint; at 15 µM; hits give high values.
Chain of Fatty acid synthase (Homo sapiens) (P49327 whole entry, looked up, the tested form may be a part): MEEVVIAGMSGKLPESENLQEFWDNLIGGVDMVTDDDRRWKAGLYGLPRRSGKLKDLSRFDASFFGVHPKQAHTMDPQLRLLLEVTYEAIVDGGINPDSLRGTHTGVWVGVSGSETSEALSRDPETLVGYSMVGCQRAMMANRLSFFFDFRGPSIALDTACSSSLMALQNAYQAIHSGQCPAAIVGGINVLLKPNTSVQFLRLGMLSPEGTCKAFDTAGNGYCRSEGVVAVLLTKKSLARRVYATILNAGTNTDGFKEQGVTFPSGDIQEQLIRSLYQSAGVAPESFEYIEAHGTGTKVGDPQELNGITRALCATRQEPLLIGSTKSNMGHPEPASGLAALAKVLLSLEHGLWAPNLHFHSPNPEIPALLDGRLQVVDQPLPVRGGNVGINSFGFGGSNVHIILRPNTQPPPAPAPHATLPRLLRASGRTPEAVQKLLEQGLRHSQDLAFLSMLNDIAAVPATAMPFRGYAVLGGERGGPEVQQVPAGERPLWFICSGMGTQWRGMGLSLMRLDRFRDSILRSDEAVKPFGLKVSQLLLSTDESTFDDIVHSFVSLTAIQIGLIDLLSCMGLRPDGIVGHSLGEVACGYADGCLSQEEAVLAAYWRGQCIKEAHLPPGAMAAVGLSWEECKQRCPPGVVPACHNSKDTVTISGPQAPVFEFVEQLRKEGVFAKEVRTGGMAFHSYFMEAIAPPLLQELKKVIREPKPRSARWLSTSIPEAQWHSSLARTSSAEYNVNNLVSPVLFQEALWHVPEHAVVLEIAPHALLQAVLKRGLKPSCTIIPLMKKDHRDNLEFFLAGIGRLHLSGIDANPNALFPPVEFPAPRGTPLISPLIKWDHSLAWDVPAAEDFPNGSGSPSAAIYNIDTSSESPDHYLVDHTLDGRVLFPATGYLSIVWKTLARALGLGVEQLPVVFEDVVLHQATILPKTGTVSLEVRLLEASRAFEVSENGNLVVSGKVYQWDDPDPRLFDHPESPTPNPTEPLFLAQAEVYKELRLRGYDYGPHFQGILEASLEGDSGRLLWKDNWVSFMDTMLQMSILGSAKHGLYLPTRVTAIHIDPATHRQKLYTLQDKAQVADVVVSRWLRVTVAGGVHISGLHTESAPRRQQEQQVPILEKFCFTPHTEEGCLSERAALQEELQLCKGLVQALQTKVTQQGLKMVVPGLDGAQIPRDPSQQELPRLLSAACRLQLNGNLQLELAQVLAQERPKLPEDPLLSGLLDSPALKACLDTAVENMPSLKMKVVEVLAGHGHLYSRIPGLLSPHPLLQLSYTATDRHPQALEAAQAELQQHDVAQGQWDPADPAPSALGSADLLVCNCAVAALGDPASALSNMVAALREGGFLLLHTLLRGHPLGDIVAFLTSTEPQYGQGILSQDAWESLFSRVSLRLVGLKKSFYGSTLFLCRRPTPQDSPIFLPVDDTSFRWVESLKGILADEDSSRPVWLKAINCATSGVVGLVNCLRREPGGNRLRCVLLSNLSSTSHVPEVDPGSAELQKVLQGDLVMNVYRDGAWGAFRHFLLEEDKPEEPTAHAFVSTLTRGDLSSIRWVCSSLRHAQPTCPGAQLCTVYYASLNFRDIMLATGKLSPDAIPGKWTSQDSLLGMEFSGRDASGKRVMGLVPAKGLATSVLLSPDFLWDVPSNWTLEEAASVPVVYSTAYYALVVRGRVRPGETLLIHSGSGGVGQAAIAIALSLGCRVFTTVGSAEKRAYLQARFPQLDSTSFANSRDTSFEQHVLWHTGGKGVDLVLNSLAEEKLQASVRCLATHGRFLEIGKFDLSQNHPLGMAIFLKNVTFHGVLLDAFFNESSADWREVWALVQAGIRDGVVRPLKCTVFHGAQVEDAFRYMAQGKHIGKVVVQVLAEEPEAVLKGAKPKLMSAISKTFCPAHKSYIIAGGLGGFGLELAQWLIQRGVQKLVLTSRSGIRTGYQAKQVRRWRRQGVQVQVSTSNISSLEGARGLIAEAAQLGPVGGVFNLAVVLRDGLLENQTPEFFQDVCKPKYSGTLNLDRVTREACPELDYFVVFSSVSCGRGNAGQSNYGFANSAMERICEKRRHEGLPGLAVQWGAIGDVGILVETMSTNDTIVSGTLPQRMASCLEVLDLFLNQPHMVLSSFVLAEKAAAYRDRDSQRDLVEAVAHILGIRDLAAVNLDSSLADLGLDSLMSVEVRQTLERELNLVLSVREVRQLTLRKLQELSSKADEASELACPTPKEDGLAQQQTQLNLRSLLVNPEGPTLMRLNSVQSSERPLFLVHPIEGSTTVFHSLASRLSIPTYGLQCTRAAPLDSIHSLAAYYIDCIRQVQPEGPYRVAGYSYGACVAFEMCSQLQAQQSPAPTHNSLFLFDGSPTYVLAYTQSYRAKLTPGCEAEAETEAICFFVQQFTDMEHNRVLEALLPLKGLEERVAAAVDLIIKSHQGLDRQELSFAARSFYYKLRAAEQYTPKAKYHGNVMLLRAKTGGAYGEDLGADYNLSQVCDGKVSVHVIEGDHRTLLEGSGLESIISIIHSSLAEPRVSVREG

SMILES | inhibition
COc1ccc(NC(=O)CN2C(=O)CSc3ccc(S(=O)(=O)N4CCC(C)CC4)cc32)cc1 | 42.2%
COC1C(CO)OC(n2cnc3c(=S)nc(N)[nH]c32)C1O (configuration not stated) | -3.8%
Cn1cc(S(=O)(=O)N2CCC(Cc3ccccc3)CC2)c(=O)n(C)c1=O | -7.6%
COc1ccc(C(=O)N(C)CC(O)c2ccccc2)cc1OC1CCN(C(C)=O)CC1 (configuration not stated) | 0.7%
O=C(Oc1cccc(N2C(=O)C3C4c5ccccc5C(c5ccccc54)C3C2=O)c1)c1ccco1 (configuration not stated) | 64.1% (active)
COc1ccc(-c2cc(=O)oc3cc(OCC(=O)N(C)C4CCS(=O)(=O)C4)ccc23)cc1 (configuration not stated) | -3.1%
CNC(=O)c1[nH]cnc1C(=O)N[C@@H](CC(C)C)C(=O)OC(C)(C)C | -5.3%
CCOC(=O)N1CCN(S(=O)(=O)N2CCCC(C(=O)NCCCN3CCC(C)CC3)C2)CC1 (configuration not stated) | -9%
O=C(/C=C/c1cccc([N+](=O)[O-])c1)OCC(=O)N1CCOCC1 | -3.4%
CCOc1cc(-c2nc3cc(C)ccn3c2NCC2CCCO2)ccc1O (configuration not stated) | -4.4%
CCOC(=O)C1=C(N)N(c2ccc(C)cc2)C2=C(C(=O)CCC2)C1c1cccs1 (configuration not stated) | 20.7%
CCCCCCCCCCCCN1[C@@H](CC(C)=O)c2cc(F)cc(F)c2S1(=O)=O | 57.7% (active)
CCc1ccc(NC(=O)N2CCc3ccccc3C2)cc1 | 4.2%
CCc1ccc(C(=O)OCC(=O)Nc2cccc(S(=O)(=O)NC3=NCCCCC3)c2)cc1 | 1.8%
COc1cc(/C=C/C(=O)Nc2ccc(OC)c(S(=O)(=O)N3CCOCC3)c2)ccc1OCC#N | -0.4%
CN1CCN(Cc2nc3c(c(=O)n(C)c(=O)n3C)n2Cc2cccc3ccccc23)CC1 | 17.2%
Fc1ccc2nc(Nc3nc4c(s3)CCCC4)sc2c1 | 7.4%
Cc1ccc(C(=O)N/C(=C\c2cn(C)c3ccccc23)C(=O)N2CCN(C)CC2)cc1 | -5%
CC(=O)c1sc(NC(=O)C2=NN(c3ccccc3)C(=O)CC2)nc1C | -6.4%
O=C(NC1CCCC1)C1c2ccccc2OCC(=O)N1Cc1ccccc1 (configuration not stated) | -7.8%
COc1ccccc1C(=O)N(C1=NC(C)CS1)c1ccc(Cl)cc1 (configuration not stated) | 6.9%
O=C(O)CCS(=O)(=O)c1ccc(-c2ccccc2)cc1 | -1.5%
COC(=O)c1cccc(N2C(=O)C3C4C=CC(CC4)C3C2=O)c1 (configuration not stated) | -6.4%
O=C1CCC/C(=N\NC(=O)NC2CCCCC2)C1 | -1%

SMILES | inhibition
O=C(Nc1ccc(C2CC2(Cl)Cl)cc1)c1cccc([N+](=O)[O-])c1 (configuration not stated) | 90.9% (active)
COC(=O)CCCCC1=CCC2C(=O)C=C(O)C2C1 (configuration not stated) | -0.8%
CC[C@]12c3[nH]c4ccc(OC)cc4c3CCN1C(=O)C(CC(=O)NCc1ccco1)C[C@@H]2C(=O)N1CCN(C(=O)C2CC2)CC1 (some centres not stated) | -7.3%
Cc1ccc(C2=NN(C(=O)COc3ncnc4ccccc34)C(c3ccco3)C2)cc1 (configuration not stated) | 8.9%
Cc1cccc(N2CCN(C(=O)c3cc4c(=O)[nH]c5ccccc5c4n3C)CC2)c1C | 5%
Cc1ccc2c(c1)-c1c(ssc1=S)C(C)(C)N2C(=O)CN1C(=O)c2ccccc2C1=O | 52.2% (active)
Cc1cc(Cl)ccc1OCCCC(=O)Nc1cccc(-n2cnnn2)c1 | 30.3%
Cc1cc(C)c(C2C3=C(Nc4c2c(C)nn4-c2ccccn2)c2ccccc2C3=O)c(C)c1 (configuration not stated) | 68.9% (active)
COc1ccc(C2CC(c3ccccc3)=NN2C(=O)CSc2nccc(=O)[nH]2)cc1 (configuration not stated) | -5.6%
O=C(NC(Nc1nc2ccc([N+](=O)[O-])cc2s1)(C(F)(F)F)C(F)(F)F)c1ccccc1 | 10.8%
COC(=O)[C@@H]1CC(O)CN1C(=O)C12CC3CC(CC(C3)C1)C2 (some centres not stated) | -6.7%
CC/C(Cc1ccccc1)=N/NC(=O)CCn1nnc2ccccc21 | -8.1%
CC(C)(O)C#Cc1ncc(C(F)(F)F)cc1Cl | -1.4%
CCC(CC)COC(=O)C1=C(C)NC(=O)NC1c1ccc([N+](=O)[O-])cc1 (configuration not stated) | 71.6% (active)
Cc1cccc(CN2CCC(CNC(=O)Nc3ccc(F)c(Cl)c3)CC2)c1 | 2.9%
CCN1CCN(c2ccc([N+](=O)[O-])cc2C(=O)c2ccc(Cl)cc2)CC1 | 24.4%
Cn1c(NN)nc2sc3c(c2c1=O)CCC3 | 0%
CCC1CCCCN1CCCNC(=O)c1cc2c(Cl)nc3ccccc3c2s1 (configuration not stated) | -5.7%
Fc1ccc(-n2c(Cc3ccccc3)nnc2SCc2nc(-c3ccc(Cl)cc3)no2)cc1 | 52.6% (active)
C[C@H](NC(=O)c1nc[nH]c1C(=O)N[C@@H](C)C(=O)OC(C)(C)C)C(=O)OC(C)(C)C | -7%
Cc1ccccc1-c1nc(NC(C)C)nc2cc(-c3ccccc3)sc12 | 13%
O=C(Nc1ccccc1)c1ccc2nsnc2c1 | -6.4%
O=C(Cn1nnc2ccccc2c1=O)Nc1cc(C(F)(F)F)ccc1N1CCOCC1 | 5.9%
